# Screens as filed in PubChem.
# Most compounds without a hit are left out; they make up all but 0.99% or so of the library.
# TRHR PAM: allosteric enhancers of human TRH receptor; enhancement, % at 2 µM; 360,000 compounds, 0.66% hits; TRHR cells, fluo-8 calcium fluorescence, EC20 TRH enhancement; AID 493056; P34981; in the data active = enhancement above about 30%; also: 0% is about no effect
#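 TRHR-expressing cells loaded with fluo-8 calcium dye were read kinetically (ex 480/em 530) during compound addition, then stimulated with an EC20 of TRH (10 nM final). Enhancement of the Gq-mediated intracellular calcium response was scored.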
# TRHR agonist: activates the human TRH receptor; 360,000 compounds, 0.18% hits; AID 493084; TRHR cells, calcium flux fluo-8, FDSS agonist mode; activation, % at 2 µM; in the data active = activation above about 30%; also: 0% is about no effect
#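 TRHR-expressing cells, plated overnight in medium with 10% serum, were loaded with fluo-8 calcium dye at room temperature. After a 10 s baseline, library compound was pin-added and calcium release was recorded kinetically (ex 480/em 530) as agonist response.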
# TRPML1 ag: activates the human TRPML1 channel. Q9GZU1. TRPML1-expressing cells, Ca2+ dye fluorescence, FDSS. activation, % (concentration not given with the values). 410,000 compounds, 0.12% hits; in the data active = activation above about 50%; inconclusive = mostly about 30% to 49%; also: 0% is about no effect
# Target sequence (Q9GZU1 whole entry, looked up): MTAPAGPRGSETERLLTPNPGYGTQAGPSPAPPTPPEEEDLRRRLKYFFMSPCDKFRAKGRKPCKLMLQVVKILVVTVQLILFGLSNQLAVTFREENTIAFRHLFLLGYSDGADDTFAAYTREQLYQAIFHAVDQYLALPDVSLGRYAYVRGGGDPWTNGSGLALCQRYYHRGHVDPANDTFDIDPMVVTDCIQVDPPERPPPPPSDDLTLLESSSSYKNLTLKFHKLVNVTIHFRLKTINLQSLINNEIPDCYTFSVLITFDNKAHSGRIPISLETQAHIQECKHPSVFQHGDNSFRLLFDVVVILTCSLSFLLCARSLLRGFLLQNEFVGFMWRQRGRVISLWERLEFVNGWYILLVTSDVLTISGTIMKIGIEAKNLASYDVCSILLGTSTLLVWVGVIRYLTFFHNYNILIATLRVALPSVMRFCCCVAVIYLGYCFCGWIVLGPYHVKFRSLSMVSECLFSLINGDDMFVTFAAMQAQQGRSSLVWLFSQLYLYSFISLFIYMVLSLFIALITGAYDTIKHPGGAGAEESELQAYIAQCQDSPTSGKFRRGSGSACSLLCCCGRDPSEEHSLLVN
#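 Kinetic FDSS Ca2+ read in Tet-induced TRPML1-DL cells (ABD Ca8 dye plus quencher, 45-90 min RT loading): baseline, then compound, then 110 s agonist window; EC80 agonist 54-4 at 4uM final added afterwards for a 110 s antagonist window.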
# TRPV1 agonist: agonists of human vanilloid receptor 1 (TRPV1); Q8NER1; TRPV1-expressing cells, Fluo-8 calcium influx, agonist mode; activation, % at 8.33 µM; 320,000 compounds, 0.19% hits; in the data active = activation above about 80%; inconclusive = between about 30% and that limit; also: 0% is about no effect
#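 Fluo-8 calcium influx in TRPV1-expressing cells, kinetic read (ex 480/em 520 nm). Compound added and read 3 min for agonist activity, followed by capsaicin at EC20 final and 2 min further read for enhancement.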
# TRPV1 potentiator: potentiators of human vanilloid receptor 1 (TRPV1); 320,000 compounds, 0.02% hits; potentiation, % at 8.33 µM; TRPV1-expressing cells, Fluo-8 calcium influx, capsaicin EC20 potentiation; Q8NER1; AID 540277; in the data active = potentiation above about 80%; inconclusive = between about 30% and that limit; also: 0% is about no effect
#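 TRPV1-expressing cells were cultured overnight at 35.5C and loaded with Fluo-8 calcium dye for 40 to 90 min at room temperature. After a 10 s baseline, compound was added and calcium influx was read kinetically for 3 min (ex 480/em 520 nm).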
# TRPML1 inh: blocks the human TRPML1 channel; Q9GZU1; TRPML1-inducible cells, Ca2+ dye fluorescence, FDSS; stronger effect = lower value; inhibition of EC80 agonist-evoked calcium signal; activity change, negative = inhibition, % (test concentration not listed); 390,000 compounds, 0.02% hits; AID 624415; in the data active = activity change below about -50%; inconclusive = between about -30% and that limit;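 also: stimulus is agonist 54-4 at its EC80 concentration; % is scaled to controls: 0 for no effect and ±100 for the full control effect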
#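 TRPML1-DL cells, Tet-induced overnight (~16 h, 37 °C) at 1,500 cells/well, were loaded with Ca8 no-wash dye plus quencher for 45-90 min at room temperature. Compounds were pinned during FDSS kinetic reading; agonist 54-4 at EC80 (4 uM final) then added.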
# Active calls of the source: *; ? = inconclusive; · = no result given; ! = not active in a repeat.
SMILES,TRHR PAM,TRHR agonist,TRPML1 ag,TRPV1 agonist,TRPV1 potentiator,TRPML1 inh
Brc1ccc(C2=CC(c3cccs3)n3ncnc3N2)cc1 (stereo not given),3.4,66.3*,-0.8,?,-11.3,-3.2
O=C(Nc1ccc(C(F)(F)F)cc1)c1ccc2ncsc2c1,-21.2,0.9,-0.1,89.9*,9.2,18.6
Cc1ccc2nc(NC(=O)C3CC(=O)N(Cc4ccco4)C3)sc2c1 (stereo not given),36.3*,0.6,-0.4,7.2,-5.1,3.3
O=C(NC1CCN(C(=O)Nc2ccc(F)cc2)CC1)c1cccc(F)c1,6.1,0.1,0.9,19.4,-0.9,4.5
O=C(Nc1cccc(S(=O)(=O)N2CCCCC2)c1)c1ccc2ncsc2c1,11.3,0.6,0.9,84.8*,-15.7,37.5
COCCCNC(=O)CCc1c(C)nc2c(c(C)nn2-c2ccc(C)cc2)c1C,-8.6,-0.4,·,?,-24.9,·
CC1CCc2c(sc(NC(=O)CCCOc3ccccc3)c2C(N)=O)C1 (stereo not given),1.0,-0.6,5.0,·,·,25.7
CCc1ccc2oc(C(=O)Nc3cccc(C(F)(F)F)c3)cc(=O)c2c1,44.5*,0.0,-1.3,·,·,6.3
Cc1onc(-c2ccccc2Cl)c1C(=O)Nc1ccc(Cl)cn1,31.1*,-1.0,2.6,6.6,-9.0,-12.3
Cc1cccc(N2CCN(C(=O)c3cnn(-c4ccc(F)cc4F)c3C3CCN(C(=O)OC(C)(C)C)CC3)CC2)c1C,-2.4,1.1,93.3*,·,·,-62.8*
O=C(NC1CCN(C(=O)Nc2ccc(F)cc2)CC1)c1ccc(F)cc1,39.0*,-1.3,-1.0,3.8,8.0,-4.7
Cc1cnc2ccccc2c1C,·,·,-0.4,·,·,·
COCCNC(=O)CCc1c(C)nc2c(c(C)nn2-c2ccc(C)cc2)c1C,0.8,-0.4,0.7,85.2*,6.5,-12.5
C(=C\c1cnc2ccccc2n1)/c1ccc2c(c1)OCO2,·,·,0.2,·,·,·
Cc1cccc(NC(=O)c2ccc(COc3ccccc3)o2)n1,15.1,-1.2,0.6,22.9,8.1,-6.2
Cc1onc(-c2c(Cl)cccc2Cl)c1C(=O)N1CCOCC1,5.6,0.5,-0.6,0.5,0.6,-4.0
O=C(C[C@H]1C(=O)N(C2CCCCC2)C[C@@H]1Cc1ccccc1)Nc1ccccc1,14.6,-0.5,0.2,85.0*,9.8,-14.4
Cn1c(C(=O)Nc2ccc(Cl)cc2)cc2cc(Cl)ccc21,32.5*,0.8,0.6,25.6,-11.1,-5.3
CCCCOc1ccc(C(=O)Nc2cccc(-n3cnnn3)c2)cc1OC,-1.4,-0.1,-0.8,88.5*,-23.1,-1.5
Cc1noc(C(=O)Nc2ccc(C#N)cc2)c1Cl,-6.3,1.3,-0.9,22.7,-1.7,2.3
O=C1CC(c2ccc(Cl)c([N+](=O)[O-])c2)c2ccc3ccccc3c2N1 (stereo not given),37.3*,-2.6,2.9,-10.0,1.5,-0.7
OCCCc1nc2n(n1)C(c1cccs1)C=C(c1ccc(Br)cc1)N2 (stereo not given),-3.0,44.8*,·,18.6,16.8,·
NC(=O)C1CCN(C(=O)c2ccc3nc(-c4ccccc4)c(-c4ccccc4)nc3c2)CC1,10.1,0.1,2.1,80.6*,-2.0,31.2
COc1cc(/C=C/C(=O)CC(=O)/C=C/c2ccc(O)c(OC)c2)ccc1O,-2.5,106.8*,55.2*!,?,7.5,1.3
Cc1ccc2c(c1)c1c3n2CCN(C(=O)c2ccc(C(F)(F)F)cc2)C3CCC1 (stereo not given),-5.6,0.3,56.2*,·,·,-27.6
SMILES,TRHR PAM,TRHR agonist,TRPML1 ag,TRPV1 agonist,TRPV1 potentiator,TRPML1 inh
Cc1ccc(-c2nc3cc(Cl)ccc3o2)cc1NC(=O)COc1ccccc1C,·,·,-0.3,·,·,·
COc1cc(OC)c(OC)cc1/C=C/c1cc[n+](C)c2ccccc12,·,·,-0.8,·,·,·
CC1CCCCN1C(=O)Cn1c(=O)n(CCC(=O)NCc2ccco2)c(=O)c2sccc21 (stereo not given),35.1*,0.3,0.1,-1.6,2.7,-8.7
O=C(Nc1ccc(F)cc1)c1ccc2ncsc2c1,-8.0,1.1,-0.3,93.1*,-19.0,6.0
Cc1ccc(S(=O)(=O)c2nc(-c3ccccc3Cl)oc2NCCCN2CCOCC2)cc1,34.5*,1.0,0.3,2.0,0.8,35.1
N#Cc1cc(C(=O)c2cc(F)ccc2O)cn(-c2nccs2)c1=O,4.5,183.2*,124.4*,?,-16.6,-14.2
CC(C)Cc1nc(N2CCN(C(=O)c3ccco3)CC2)c(C#N)c2c1CCCC2,-10.6,1.8,-0.3,?,-15.7,-10.8
Cc1ccnc2ccc3ccccc3c12,·,·,-0.5,·,·,·
COc1ccc(/C=C/c2cnc3ccccc3n2)cc1OC,·,·,2.4,·,·,·
O=C(CN1CCOCC1)n1c2ccccc2c2ccccc21,16.9,0.7,-0.6,8.4,6.4,-7.3
NNC(=O)CNC(c1ccccc1)c1cc(Br)ccc1NC(=O)c1ccc(Br)cc1 (stereo not given),2.7,-1.0,1.0,-0.7,-4.4,-6.8
C=C1C=CS(=O)(=O)N(C(CC(C)C)C(=O)OC)C1 (stereo not given),·,·,0.8,·,·,4.6
COc1ccc(C(=O)N=c2nc(-c3ccccc3)n(-c3ccccc3)s2)cc1,·,·,-0.3,·,·,·
Cc1ccc(C(=O)N2CCn3c4c(c5cc(C)ccc53)CCCC42)cc1 (stereo not given),3.4,-0.5,2.1,·,·,2.8
CC(C)(C)OC(=O)N1CCC(c2c(C(=O)N3CCN(c4ncccn4)CC3)cnn2-c2ccc(F)cc2F)CC1,-6.1,0.4,0.6,·,·,22.6
Cc1cc2c(s1)c1cnn(CC(=O)N3CCOCC3)c(=O)c1n2C,·,·,-0.3,·,·,·
CCNc1nc2c(c(=O)n(Cc3ccccc3)c(=O)n2C)n1Cc1ccccc1,39.3*,-0.1,-0.8,9.4,11.1,1.7
CCOC(=O)C1CCN(C(=O)c2cc(S(=O)(=O)N3CCOCC3)ccc2C)CC1,30.8*,-0.5,-0.3,0.1,14.4,88.4
Cc1c(NC(=O)/C=C/c2ccc(S(=O)(=O)N3CCOCC3)cc2)c(=O)n(-c2ccccc2)n1C,33.7*,0.5,0.1,-3.8,-10.7,23.5
CCC(C)NC(=O)CCc1c(C)nc2c(c(C)nn2-c2ccc(C)cc2)c1C (stereo not given),9.2,-0.7,0.1,·,·,27.4
Cc1oc(-c2ccccc2)nc1C(=O)OCC(=O)NC(C)c1ccccc1 (stereo not given),8.2,-1.1,1.0,3.1,-0.6,8.0
CC(C)(C)c1ccc(/C=N/OCC(=O)NCc2ccc(F)cc2)cc1,-0.5,0.6,3.3,91.6*,1.4,-3.5
CSCC[C@@H](CO)NC(=O)c1ccc2nc(C3CCCCC3)oc2c1,10.9,-0.6,0.4,3.2,0.2,-7.2
O=C(CSc1ccc(-c2ccc(Cl)cc2)nn1)N1CCCc2ccccc21,-6.5,2.2,4.8,12.3,-4.9,-9.2
